Reference: PubChem BioAssay AID602162 (NMMLSC, 2011)
The campaign covered roughly 360,000 compounds. About 690 (0.19%) were called active. Only a selection was taken, and actives are over-represented in it overall. A number with no mark means an inactive call.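 How the source made its calls: active means fluorescence ratio to DMSO below 75%, the collection mean minus 3 SD; inconclusive means too few cells collected in the well; inactive means the rest.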

Molecular target: ATP-binding cassette sub-family B member 6 (Homo sapiens) (UniProt Q9NP58)
Assay: blockers of ABCB6-driven porphyrin uptake – K562-ABCB6 cells, flow cytometry, MLPCN library, primary screen (AID 602162);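 further: signal is porphyrin accumulated inside mitochondria; 100% equals median channel fluorescence of DMSO control wells; lower ratio means ABCB6 inhibition with less porphyrin fluorescence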
Details: K562-ABCB6 porphyrin accumulation, 1 h, at 10 µM, stronger effect = lower value

Sequence of ATP-binding cassette sub-family B member 6 (Homo sapiens) (Q9NP58 whole entry, looked up): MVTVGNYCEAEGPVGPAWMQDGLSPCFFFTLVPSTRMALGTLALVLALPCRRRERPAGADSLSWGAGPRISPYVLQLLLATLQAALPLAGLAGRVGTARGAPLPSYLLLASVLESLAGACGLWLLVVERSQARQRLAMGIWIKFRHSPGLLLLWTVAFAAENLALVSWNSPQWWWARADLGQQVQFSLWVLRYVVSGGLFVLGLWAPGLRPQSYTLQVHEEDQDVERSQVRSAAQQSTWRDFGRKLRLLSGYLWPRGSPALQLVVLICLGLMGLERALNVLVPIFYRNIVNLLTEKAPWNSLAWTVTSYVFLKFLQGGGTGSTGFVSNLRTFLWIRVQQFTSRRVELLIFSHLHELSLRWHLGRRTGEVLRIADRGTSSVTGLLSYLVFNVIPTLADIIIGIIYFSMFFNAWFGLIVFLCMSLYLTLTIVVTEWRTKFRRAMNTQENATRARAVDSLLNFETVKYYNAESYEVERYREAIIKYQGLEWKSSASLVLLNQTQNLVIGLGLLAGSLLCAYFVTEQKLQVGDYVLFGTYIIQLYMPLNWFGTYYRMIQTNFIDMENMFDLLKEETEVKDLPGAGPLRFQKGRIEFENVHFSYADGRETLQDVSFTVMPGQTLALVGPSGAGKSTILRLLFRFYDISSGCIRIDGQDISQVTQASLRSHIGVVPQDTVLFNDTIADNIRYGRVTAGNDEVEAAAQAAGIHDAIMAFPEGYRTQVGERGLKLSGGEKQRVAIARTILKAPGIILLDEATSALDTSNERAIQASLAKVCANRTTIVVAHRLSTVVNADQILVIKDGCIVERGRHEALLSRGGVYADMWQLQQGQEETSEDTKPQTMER

Row | SMILES | fluorescence ratio to DMSO
1 | Cc1ccc(S(=O)(=O)N2C[C@@H]3CCCC[C@@H]3[C@@H](C)[C@H]2c2cn(Cc3ccccc3)c3ccc(F)cc23)cc1 | 97%
2 | O=C1CCCC2=C1C(c1cccs1)CC(=O)N2c1ccc(F)cc1 (configuration not stated) | 95%
3 | Cc1ccc2c(C)c(C(=O)N(C)Cc3ccncn3)oc2c1C | 96%
4 | COc1cc2[nH]c(=S)n(Cc3ccc(C)o3)c(=O)c2cc1OC | 100%
5 | COc1ccccc1N1CCN(C(=O)CCS(=O)(=O)c2ccc3c(c2)NC(=O)C(C)S3)CC1 (configuration not stated) | 102%
6 | C/C(CCc1ccccc1)=N\NC(=O)c1ccc(CN2CCOCC2)cc1 | 97%
7 | Cc1ccc2nc3c(cc(C(=O)NCCc4ccccc4)c(=N)n3CC3CCCO3)c(=O)n2c1 (configuration not stated) | 66% (active)
8 | COc1cc(NS(=O)(=O)c2ccc(NC(=O)c3ccc(S(=O)(=O)N4CCCCC4)cc3)cc2)ncn1 | 102%
9 | C=CCn1c(SCC(=O)NCc2ccccc2)nnc1-c1cc(Br)ccc1O | 53% (active)
10 | CC(C)(C)C(=O)c1cnc(Nc2ccccc2)s1 | 94%
11 | C[C@]12CCC(=O)C=C1C=CC1C2CC[C@@]2(C)C1CC[C@@]21CCC(=O)O1 (some centres not stated) | 98%
12 | Cc1ncn2cc(-c3ccc(Cl)cc3Cl)[nH]c(=O)c12 | 96%
13 | CC(C)(C)Cc1c(C2CCCCC2)nc2ccc(Br)cn12 | 101%
14 | O=c1ccc2cc(S(=O)(=O)N3CCN(c4ccccc4)CC3)ccc2o1 | 98%
15 | Cn1ncc2c(Nc3cccc4ccccc34)ncnc21 | 85%
16 | CC(C)(C)n1cnnc1Sc1ccc([N+](=O)[O-])cn1 | 101%
17 | O=C1CCCC2=C1C(c1cccs1)n1nc(SCc3ccccc3)nc1N2 (configuration not stated) | 55% (active)
18 | O=C(Nc1ccc(F)cc1)Nc1nnc([C@H]2C[C@H](O)[C@@H](CO)O2)s1 | 104%
19 | O=C(CSc1nnc(Nc2ccccc2F)s1)NC1CCCC1 | 101%
20 | COc1cc([N+](=O)[O-])ccc1NC(=S)N1CCN(c2ccccn2)CC1 | 98%
21 | CC1(C)O[C@H]2CC(=O)OCC23[C@H]2CC[C@@]4(C)[C@H](c5ccoc5)OC(=O)[C@H]5O[C@]54[C@]2(C)C(=O)C[C@@H]13 (some centres not stated) | 100%
22 | COc1c(O)ccc2c1CN1CCc3cc4c(cc3C1C2)OCO4 (configuration not stated) | 102%
23 | Cc1cccc(C(=O)Nc2ccc(Oc3cnccn3)cc2)c1 | 98%
24 | CCOc1ccc(S(=O)(=O)NCCC(=O)N2CCCCCCC2)cc1 | 98%

Row | SMILES | fluorescence ratio to DMSO
25 | CC(C)C[C@H](NC(=O)[C@@H]1O[C@H]1C(=O)O)C(=O)NCCCCN=C(N)N | 94%
26 | CCOC(=O)c1cc(-c2sc(NC(=O)c3ccccc3)nc2C)n(-c2ccc(Br)cc2)n1 | 90%
27 | CCOC(=O)Cc1csc(NC(=O)CN(C)S(=O)(=O)c2ccc3c(c2)CCC(=O)N3)n1 | 98%
28 | Cc1ccc(S(=O)(=O)N(CC(=O)N2CCc3ccccc3C2)c2cccc(Cl)c2)cc1 | 90%
29 | OCCC1CN(Cc2cnc(-c3ccccc3)s2)CCN1CCc1ccccc1 (configuration not stated) | 73% (active)
30 | COCCNC(=O)C(OC(=O)c1cccs1)c1ccc(F)cc1 (configuration not stated) | 100%
31 | O=C(CSc1nc2ncccc2[nH]1)Nc1ccc2c(c1)OCCO2 | 103%
32 | CCOc1ccc(NC(=O)CC2NCCNC2=O)cc1 (configuration not stated) | 73% (active)
33 | O=C(Nc1ccccc1Cl)/C(Cl)=C(\Cl)S(=O)c1ccccc1 (configuration not stated) | 43% (active)
34 | O=C(/C=C/c1ccccc1)Oc1coc(CSc2ncccn2)cc1=O | 104%
35 | CCOc1ccc(CCNC(=O)COC(=O)c2ccc(C)c(S(=O)(=O)N3CCOCC3)c2)cc1OCC | 101%
36 | O=C1OC(Oc2ccc(Br)cc2)(c2ccccc2)c2ccccc21 (configuration not stated) | 93%
37 | COc1ccc(OC)c(C(=O)NC(CC(N)=O)c2ccc(N3CCC(N4CCCCC4)CC3)c([N+](=O)[O-])c2)c1 (configuration not stated) | 92%
38 | Cc1ccccc1OC(=O)Cn1c(C(F)(F)F)nc2ccccc21 | 93%
39 | O=C(Nc1ccccc1C(=O)N1CCCCCC1)c1ccccc1Cl | 99%
40 | Cc1ccc(SCC(=O)Nc2nncs2)cc1 | 99%
41 | CC(C)C(=O)N1CCN(c2nc(-c3ccccc3)c3c(c2C#N)CC(C)(C)OC3)CC1 | 111%
42 | COc1ccc(CCNS(=O)(=O)c2ccc(C(=O)NCc3ccco3)cc2)cc1OC | 100%
43 | CS(=O)(=O)N(CC(=O)N1CCc2ccccc2C1)c1ccc(Br)cc1 | 95%
44 | CCCCc1nc2ccc(F)cc2cc1C | 95%
45 | O=C(CS(=O)(=O)Cc1ccccc1)Nc1cccnc1 | 93%
46 | CCCNS(=O)(=O)c1ccc2c(c1)CCCN2C(C)=O | 75%
47 | CSC1=NN(c2ccccc2)CN(c2ccccc2)N1C | 98%
